Among all 360,000 compounds or so, about 320 (0.089%) were called active. The entries come from a sample that favours actives as a whole. Unmarked numbers belong to inactive results. Cut-off read from the data, not from the text of the source: active = activation above about 19% (passing the limit was not always enough); inactive = the rest.

Muscarinic acetylcholine receptor M1 (Homo sapiens), sequence (P11229 whole entry, looked up): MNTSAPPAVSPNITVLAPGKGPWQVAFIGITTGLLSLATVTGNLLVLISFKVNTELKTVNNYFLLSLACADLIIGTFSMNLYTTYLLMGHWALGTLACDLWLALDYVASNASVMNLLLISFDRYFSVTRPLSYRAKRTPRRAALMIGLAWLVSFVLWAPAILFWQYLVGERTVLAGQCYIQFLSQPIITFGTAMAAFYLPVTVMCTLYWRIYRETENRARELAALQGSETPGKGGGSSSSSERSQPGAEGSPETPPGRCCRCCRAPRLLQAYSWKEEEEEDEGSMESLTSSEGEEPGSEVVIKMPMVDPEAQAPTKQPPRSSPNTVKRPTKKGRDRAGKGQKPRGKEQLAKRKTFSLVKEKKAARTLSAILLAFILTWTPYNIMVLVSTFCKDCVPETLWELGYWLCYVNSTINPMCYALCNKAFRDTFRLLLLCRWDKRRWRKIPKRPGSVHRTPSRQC

This assay concerns the target Muscarinic acetylcholine receptor M1 (Homo sapiens) (UniProt P11229). As to the kind of experiment: CHRM1 PAMs potentiating acetylcholine calcium signal – CHO-K1 cells, Fluo-8 calcium fluorescence, 1536-well, primary screen (AID 588819). Particulars: CHO-K1 hM1, Fluo-8 calcium fluorescence, ACh EC20; at 3 µM; active compounds read high; 0% = ACh EC20, 100% = maximal ACh.
`CCOc1ccc(-n2c(N)c(C(=O)NCC3CCCO3)sc2=S)cc1` (configuration not stated): the activation is 1.21%. The value for `Cc1cc(C)c(S(=O)(=O)c2ccc(F)cc2C)c(=O)[nH]1` was 2.45%; that for `C/C(=N/NC(=O)c1ccncc1)c1ccc2c(c1)OCO2` was 6.79%; that for `CN(C)c1ccnc2sc3c(=O)n(Cc4ccccc4)cnc3c12` was 23.4% (active). The value for `COc1ccc([N+](=O)[O-])cc1N(CC(O)Cn1nnc2ccccc21)S(=O)(=O)c1ccc(C)cc1` (configuration not stated) was 21.8%; that for `CCOc1ccc(N2CC(C(=O)N/N=C/c3sccc3C)CC2=O)cc1` (configuration not stated) was 1.58%. The value for `CCCC(=O)N1CCN(c2nnc(-c3ccc(C)cc3)c3ccccc23)CC1` was -14.5%; that for `CCCCNCc1ccc(SC)cc1` was 25.2% (active); that for `Cc1cccc(N2CC(C)Cn3c2nc2c3c(=O)n(CC(=O)OCc3ccccc3)c(=O)n2C)c1` (configuration not stated) was 6.13%. Consider `CC1CN/C(=C\C(=O)c2ccc(Br)cc2)C(=O)N1` (configuration not stated), for which the activation is 5.69%. Turning to `O=C(c1ccco1)N1CCN(C(=O)C2CC(c3ccc(F)cc3)=NO2)CC1` (configuration not stated), the activation is 25.8% (active).

As to `CC(=O)N/C(=C/c1ccc(OC(F)F)cc1)C(=O)O`, the activation is 6.97%. The value for `O=C1N[C@@H](Cc2ccccc2)C(=O)N2[C@H]1C[C@]1(Br)c3ccccc3N(S(=O)(=O)c3ccccc3)[C@H]21` was 7.1%; that for `O=C(CCC(=O)N1CCN(S(=O)(=O)c2ccc(Cl)cc2)CC1)NCc1cccc(C(F)(F)F)c1` was -4.55%; that for `COc1cc2c(cc1OC)C(C(=O)NCc1ccco1)C1c3ccccc3CCN1C2=O` (configuration not stated) was 3.09%.

For the compound `COCCn1cnc2c1c(=O)n(CC(=O)NN)c(=O)n2Cc1ccccc1`, the activation is 13.3%. As for `O=[N+]([O-])c1c(NCCO)cc(Sc2nc3ccccc3s2)c2nonc12`, the activation is 1.97%. As to `CCCSC(=S)NC1CCS(=O)(=O)C1` (configuration not stated), the activation was 0.86%. On to `CCOC(=O)C1CCN(C(=O)c2oc3ccc(S(=O)(=O)N4CCCCCC4)cc3c2C)CC1`, for which the activation is 1.16%.

In the case of `CCCCN(C)c1ccc([N+](=O)[O-])cc1`, the activation was -3.31%. For the compound `COC(=O)c1ccc(C(=O)Nc2cc(Cl)ccc2Cl)cc1NC(=O)c1ccccc1C`, the activation is 7.99%. As for `Cc1ccccc1S(=O)(=O)NC(=O)C1(C)CCN1C(=O)Cc1ccc(Cl)cc1Cl` (configuration not stated), the activation is 4.98%. As to `Cc1ccc(-c2cc(C(=O)N/N=C/C=C/c3ccco3)c3ccccc3n2)cc1C`, the activation is 21.5% (active). Regarding `Cc1ccc2oc(=O)c3cnn(CC(=O)N4CCN(c5ccccn5)CC4)c3c2c1`, the activation was -8.22%. To `O=c1c2c(ncn1Cc1ccccc1)nc1n2CCC1` belongs 7.79%; to `Cn1c(SCC(=O)N2CCCCC2)nc2c(c1=O)SCC2`, -5.48%; to `CC(Sc1nnc2c(n1)C1CCC2(C)C1(C)C)C(=O)Nc1ccccc1` (configuration not stated), 11.8%.

Source of the values: PubChem BioAssay AID588819 (The Scripps Research Institute Molecular Screening Center, 2011).
